Data reported in PubChem BioAssay (NCATS).
“And” between values parts separate entries of the source, which are not always exact repeats. Equal values may be shown once. Results filed as inconclusive are left out. Entries that show only a call come without a potency. Values without a mark were called inactive. The source made the active and inactive calls. Calls come from the whole dose curve; as a rule, active = well fitted inhibition curve with a large enough effect; inconclusive = small, poorly fitted or top-dose-only effect; inactive = flat fitted curve, though single readings scatter.

What was measured:
HEK293 = assay: Cytotoxic Profiling of Annotated Libraries Using Quantitative High-Throughput Screening (AID 1296008); conditions: Five cell lines viability, CellTiter-Glo ATP luminescence, 48-72 h; max response: hits give low values; note: potency is the fitted concentration of half-maximal effect
Summary of the method: (§1)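 Cells exposed to compounds for 48 or 72 hr at 37 degrees Celsius. Viability read as ATP-coupled luminescence with CellTiter-Glo after 10 min at room temperature.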

HaCat [1] = assay: as above; conditions: Five cell lines viability, CellTiter-Glo ATP luminescence, 48-72 h; max response: hits give low values
Summary of the method: as §1

HACAT [2] = assay: qHTS assay to identify novel small-molecules to repurpose for Merkel cell carcinoma treatment (AID 1296009); conditions: MCC and control cell lines, CellTiter-Glo viability, 72 h; at 44.8 µM (top of the series) unless noted; note: potency is the fitted concentration of half-maximal effect
Summary of the method: (§2)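 Dose-response viability screen; 72 hr exposure at 37 degree celsius; CellTiter-Glo added, 10 min room temperature, luminescence read; RLUs scaled between no-cell and DMSO wells.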

MCC-13 = assay: as above; conditions: MCC and control cell lines, CellTiter-Glo viability, 72 h; series mostly up to 46 µM
Summary of the method: as §2

MCC-26 = assay: as above; conditions: MCC and control cell lines, CellTiter-Glo viability, 72 h; series mostly up to 46 µM
Summary of the method: as §2

KB-3-1 = assay: Cytotoxic Profiling of Annotated Libraries Using Quantitative High-Throughput Screening (AID 1296008); conditions: Five cell lines viability, CellTiter-Glo ATP luminescence, 48-72 h; max response: hits give low values; note: potency is the fitted concentration of half-maximal effect
Summary of the method: as §1

P94_40 = assay: qHTS profiling for inhibitors of Plasmodium falciparum proliferation (AID 504749); conditions: P. falciparum in erythrocytes, SYBR Green DNA, 72 h; series mostly up to 28.7 µM
Summary of the method: (§3)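 Each compound contacts P. falciparum-infected red blood cells for 72 h at 37 C; lysis buffer (Tris, EDTA, saponin, Triton X, SYBR Green I) is added and fluorescence measured next morning; values normalized to controls.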

PAD = assay: as above; conditions: P. falciparum in erythrocytes, SYBR Green DNA, 72 h; series mostly up to 28.7 µM
Summary of the method: as §3

PC15 = assay: as above; conditions: P. falciparum in erythrocytes, SYBR Green DNA, 72 h; series mostly up to 28.7 µM
Summary of the method: as §3

PC49 = assay: as above; conditions: P. falciparum in erythrocytes, SYBR Green DNA, 72 h; series mostly up to 28.7 µM
Summary of the method: as §3

SC27B = assay: as above; conditions: P. falciparum in erythrocytes, SYBR Green DNA, 72 h; series mostly up to 28.7 µM
Summary of the method: as §3

TAB109 = assay: as above; conditions: P. falciparum in erythrocytes, SYBR Green DNA, 72 h; series mostly up to 28.7 µM
Summary of the method: as §3

TAB113 = assay: as above; conditions: P. falciparum in erythrocytes, SYBR Green DNA, 72 h; series mostly up to 28.7 µM
Summary of the method: as §3

TAB165 = assay: as above; conditions: P. falciparum in erythrocytes, SYBR Green DNA, 72 h; series mostly up to 28.7 µM
Summary of the method: as §3

W2 = assay: as above; conditions: P. falciparum in erythrocytes, SYBR Green DNA, 72 h; series mostly up to 28.7 µM
Summary of the method: as §3

NIH3T3 = assay: Cytotoxic Profiling of Annotated Libraries Using Quantitative High-Throughput Screening (AID 1296008); conditions: Five cell lines viability, CellTiter-Glo ATP luminescence, 48-72 h; max response: hits give low values; note: potency is the fitted concentration of half-maximal effect
Summary of the method: as §1
Note: nearly all actives have a fitted effect of over 60% in size.

## CNC1CCC(N(Cc2cccc(-c3ccncc3)c2)C(=O)c2sc3c(F)ccc(F)c3c2Cl)CC1 (stereo not drawn)
HEK293
  Potency: 13.2 µM (active) and 13 µM (active)
HaCat [1]
  outcome: inactive
HACAT [2]
  outcome: inactive
MCC-13
  Potency: inactive
MCC-26
  Potency: inactive

## CC(C)n1cnc2c(NCCCCCCNC(=O)OC(C)(C)C)nc(NCCO)nc21
HEK293
  Potency: 14.8 µM (active)
HaCat [1]
  max response: -3.35%
MCC-13
  Potency: inactive
MCC-26
  Potency: inactive

## O=C(NOCC(O)CO)c1cc(Br)c(F)c(F)c1Nc1ccc(I)cc1F (stereo not drawn)
HEK293
  max response: 0.434%
KB-3-1
  max response: -16.7%
MCC-26
  Potency: inactive

## COc1ccc(Cc2nccc3cc(OC)c(OC)cc23)cc1OC
P94_40
  Potency: inactive
PAD
  outcome: inactive
PC15
  outcome: inactive
PC49
  outcome: inactive
SC27B
  Potency: inactive
TAB109
  outcome: inactive
TAB113
  Potency: inactive
TAB165
  Potency: inactive
W2
  Potency: inactive

## Nc1nc(F)nc2c1ncn2[C@@H]1O[C@H](COP(=O)(O)O)[C@@H](O)[C@H]1O
HEK293
  max response: -8.85%
KB-3-1
  outcome: inactive
MCC-26
  Potency: inactive

## c1ccc2c(-c3cnn4cc(-c5ccc(N6CCNCC6)cc5)cnc34)ccnc2c1
KB-3-1
  Potency: 3.32 µM (active)
NIH3T3
  max response: -102%
MCC-13
  Potency: 10.5 µM (active)
MCC-26
  Potency: 8.33 µM (active)

## COc1ccc(-c2oc3c(CC=C(C)C)c(OC4O[C@H](CO)[C@@H](O)[C@H](O)[C@@H]4O)cc(O)c3c(=O)c2OC2O[C@@H](C)[C@H](O)[C@@H](O)[C@@H]2O)cc1 (stereo partly drawn)
HEK293
  Potency: 18.7 µM (active)
NIH3T3
  max response: -16.5%
MCC-13
  Potency: inactive
MCC-26
  Potency: inactive

## COc1ccc2c(Oc3ccc(NC(=O)c4c(C)n(CC(C)(C)O)n(-c5ccccc5)c4=O)cc3F)ccnc2c1
HaCat [1]
  max response: 2.66% and -22.8%
KB-3-1
  max response: -19.2%
MCC-13
  Potency: inactive
MCC-26
  Potency: inactive

## CC[C@@H]1C=C(C)C[C@H](C)C[C@H](OC)[C@H]2O[C@@](O)(C(=O)C(=O)N3CCCC[C@@H]3C(=O)O[C@H](C(C)=C[C@@H]3CC[C@H](Cl)[C@H](OC)C3)[C@H](C)[C@@H](O)CC1=O)[C@H](C)C[C@H]2OC
HEK293
  Potency: 16.6 µM (active)
KB-3-1
  outcome: inactive
NIH3T3
  max response: -7.01%
MCC-13
  Potency: inactive
MCC-26
  Potency: inactive

## Cc1ccc(C(=O)Nc2cccc(C(F)(F)F)c2)cc1Nc1nc(-c2cccnc2)nc2c1cnn2C
HEK293
  Potency: 13.2 µM (active)
KB-3-1
  max response: -14.6%
NIH3T3
  Potency: 9.35 µM (active)
MCC-13
  Potency: inactive
MCC-26
  Potency: inactive

## CC(C)OC(=O)CCCC=CC[C@@H]1[C@H](C=C[C@@H](O)COc2cccc(C(F)(F)F)c2)[C@H](O)C[C@@H]1O
HEK293
  Potency: 11.8 µM (active)
MCC-26
  Potency: inactive
